Laboratory results: PubChem BioAssay (NCI)
“And” between values parts separate entries of the source, which are not always exact repeats. Equal values may be shown once. The panel holds about 83,000 compounds, 20% with a hit somewhere; the sample as a whole holds those more often.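 Single-dose data. Exposure time 48 hours. Values below 10 considered active.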 The source made the active and inactive calls.

tested on: SK-MEL-2 melanoma; assay: NCI-60 one-dose screen, 48 h (100 = growth as untreated, 0 = no growth, -100 = all killed); settings: 10 µM
Description: Growth inhibition of the SK-MEL-2 human tumor cell line is measured as a screen for anti-cancer activity. Cells are grown in 96 well plates and exposed to the test compound for 48 hours. Compounds are tested at a single concentration, which is 10^-5 M for most compounds. The reported endpoint is percent growth (GI% or GIPRCNT), where numbers from 0 - 100% represent growth inhibition, and numbers from -100% - 0 represent cell death. For example, a value of 40 represents 60% growth inhibition. A value of 0 means no net growth occurred over the course of the experiment. A value of -40 indicates 40% of cells at the beginning of the experiment died by the end of the experiment. A value of -100 means all cells are dead at the end of the experiment.
NCI-60 Human Tumor Cell Lines Screen was performed using the standard one-dose NCI protocol, which is described in more detail at https://dtp.cancer.gov/discovery_development/nci-60/default.htm.
Compounds with GIPRCNT values below 10 were considered active. Activity score was based on GIPRCNT using the following formula: […]
Score is 0 for GIPRCNT values of 100 or above, 50 for GIPRCNT values of 0, and 100 for GIPRCNT values of -100.

| Structure (SMILES) | growth |
| --- | --- |
| CN(C)C(=O)c1ccc(SC(=S)NCc2ccccc2)cc1 | 114% (inactive) |
| O=C(Nc1cccc(Br)c1)Oc1cccc2cccnc12 | 85.8% (inactive) |

same assay, conditions: 10 µM unless noted

| Structure (SMILES) | growth |
| --- | --- |
| N#CC1C(=O)SC2c3ccccc3C(=O)c3ccccc3C12 (stereo not given) | 98.5% (inactive) |
| CCCCCC(CCCCC)C(=O)O | 99.2% (inactive) |
| COc1cc(NS(C)(=O)=O)ccc1Nc1c2ccccc2nc2ccccc12 | 96.5% [2.5 µM] (inactive) |
| O=[N+]([O-])c1ccc(N=Nc2ccc(O)cc2O)cc1 | 43.1% (inactive) |
| O=C1c2cccnc2-c2nccc3c2c1nc1cc(Br)ccc13 | 16.8% (inactive) and -59% (active) |
| O=C1c2ccccc2C(=O)c2sc(Nc3ccc(Cl)cc3)nc21 | 35.9% (inactive) |
| Cn1c2ccccc2c2nnc(N/N=C/c3ccccn3)nc21 | 51.3% (inactive) |
| Cc1ccc2nc(C[n+]3ccc4ccccc4c3)ccc2c1 | 78.8% (inactive) |
| COC(=O)c1nc(=S)[nH]c(C(=O)OC)c1C(=O)c1ccccn1 | 24.9% (inactive) |
| Oc1c(Br)cc(Cl)cc1C(c1cc(Cl)cc(Br)c1O)C(Cl)(Cl)Cl | -30.2% (active) |
| CCC(c1cccc(O)c1)C(CC)c1cccc(O)c1 (stereo not given) | 71.8% (inactive) |
| NC(=S)N/N=C/c1ccc(Cl)s1 | 105% (inactive) |
| NC(N)=N/N=C/c1ccc([N+](=O)[O-])o1 | 83.4% (inactive) |
| CCN(CC)CCOc1ccc(-c2nc3cc(Cl)ccc3s2)cc1 | 80.2% (inactive) |
| N#CSCc1ccc(Cl)c(CSC#N)c1 | 83.2% (inactive) |
| Nc1ncnc2c1ncn2C1OC(CO)C(O)C1O (stereo not given) | 144% (inactive) and 67.2% (inactive) and 121% (inactive) |
| COc1ccccc1OC(=O)Oc1ccccc1OC | 115% (inactive) and 91.6% (inactive) |
| O=C(Nc1ccccc1)Oc1c(Cl)c(Cl)c(Cl)c(Cl)c1Cl | 95.6% (inactive) and 101% (inactive) |

| Structure (SMILES) | growth |
| --- | --- |
| Cc1ccc2nc(-[n+]3cc4ccccc4cc3C)ccc2c1 | 39.5% (inactive) |
| O=C(/C=C/c1cccc(Cl)c1)c1ccccc1 | 109% (inactive) and 100% (inactive) |
| Cc1c2ccccc2c(C)c2c1ccc1ccccc12 | 98.6% (inactive) |
| NC1=CC(=O)c2ccccc2C1=O | 88.6% (inactive) |
| CC(C)c1ccc2nc3ccc(C(=O)NCCN4CCN(c5ccccc5)CC4)cn3c(=O)c2c1 | 75.4% (inactive) |
| CC1OC(OC2C(OC3CCC4(C)C(CCC5(C)C4CC=C4C6CC(C)(C)CCC6(CO)C(O)CC45C)C3(C)C)OC(C(=O)O)C(OC3OC(COC4OC(CO)C(O)C(O)C4O)C(O)C(O)C3O)C2O)C(O)C(O)C1O (stereo not given) | -75.3% (active) |
| CCOC(=O)/C(=C\c1ccc(-c2ccccc2)cc1)C(C)=O | 104% (inactive) |
| O=C(Oc1cccc2cccnc12)c1ccccc1 | 110% (inactive) and 96.7% (inactive) |
| Cc1cc(C(C)(CC(C)C)c2ccc(O)c(C)c2)ccc1O | 104% (inactive) |
| O=C(Nc1ccccc1)c1cc(Cl)ccc1O | -6.3% (active) |
| CCCCCCCCCCCCCCNCc1ccccc1 | 96.4% (inactive) |
| S=C(NCCNC(=S)[S][Sn]([c]1ccccc1)([c]1ccccc1)[c]1ccccc1)[S][Sn]([c]1ccccc1)([c]1ccccc1)[c]1ccccc1 | -93.1% (active) |
| O=C(Nc1cccc(Br)c1)Oc1ccc(Cl)c2cccnc12 | 17% [100 µM] (inactive) |
| N#CSCc1ccc(CSC#N)c(Cl)c1 | 86.2% (inactive) |
| O=C(/C=C\c1ccccc1)N1c2ccccc2CC1c1c[nH]c2ccccc12 (stereo not given) | 61.3% (inactive) |
| CCC1OC(OC)C=CC1=O (stereo not given) | 129% (inactive) |
| O=C1N[C@H]2[C@H](CS[C@H]2CCCCC(=O)N(CCP(c2ccccc2)c2ccccc2)CCP(c2ccccc2)c2ccccc2)N1 | 81.3% (inactive) |
| N#CSCc1c(Cl)cccc1Cl | 102% (inactive) |

same assay, conditions: 100 µM

| Structure (SMILES) | growth |
| --- | --- |
| CN(C)C(=O)c1ccc(SC(=S)NCc2ccccc2)cc1 | 4.25% (active) |
| O=C(Nc1cccc(Br)c1)Oc1cccc2cccnc12 | 9.32% (active) |
